Consider nine compounds from PubChem BioAssay (NCI).

What all share (assay): NCI-60 one-dose screen, 48 h (100 = growth as untreated, 0 = no growth, -100 = all killed)
The subject of one experiment is SR leukemia. To be noted: 10 µM unless noted.
A further experiment relates to RPMI-8226 leukemia. The following applies: 10 µM unless noted.
The subject of the next experiment is OVCAR-8 ovarian. To be noted: 10 µM unless noted.
For the next experiment, the system named is OVCAR-5 ovarian. To be noted: 10 µM unless noted.
A further experiment deals with OVCAR-4 ovarian. The following applies: 10 µM unless noted.
The next experiment relates to SK-OV-3 ovarian. To be noted: 10 µM unless noted.
The test system of the next experiment is IGROV1 ovarian. The following applies: 10 µM unless noted.
For the next experiment, the system named is OVCAR-3 ovarian. The following applies: 10 µM unless noted.
A further experiment has as its system NCI/ADR-RES ovarian. To be noted: 10 µM unless noted.
A further experiment deals with T-47D breast. The following applies: 10 µM unless noted.
A further experiment has as its system BT-549 breast. To be noted: 10 µM unless noted.
A further experiment has as its system MDA-MB-435 melanoma. The following applies: 10 µM unless noted.
The next experiment relates to SW-620 colon. To be noted: 10 µM unless noted.
Another experiment concerns MCF7 breast. The following applies: 10 µM unless noted.
The next experiment has as its system HCT-116 colon. The following applies: 10 µM unless noted.
A further experiment deals with HCC-2998 colon. To be noted: 10 µM.
The test system of a further experiment is KM12 colon. To be noted: 10 µM unless noted.

The panel holds about 83,000 compounds, 20% with a hit somewhere; the sample as a whole holds those more often.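 Percent growth is the endpoint: 0 to 100 indicates growth inhibition (40 means 60% inhibition), 0 means no net growth, and negative values indicate cell death.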 Unmarked numbers belong to inactive results. Activity calls are given as the source filed them. How the source made its calls: active means growth percent below 10; inactive means the rest.

For the compound `Cn1cnc2c(F)c(Nc3ccc(Br)cc3Cl)c(C(=O)NOCCO)cc21`, the growth in the experiment with SR leukemia was 75%; in the experiment on RPMI-8226 leukemia, 69.9%; with OVCAR-8 ovarian, 66.4%; with OVCAR-5 ovarian it was 7.92% (active); in the experiment with OVCAR-4 ovarian, 65.5%; with SK-OV-3 ovarian it was 51.5%. The growth in the experiment on IGROV1 ovarian is 25.3%; with OVCAR-3 ovarian it was 106%; in the experiment with NCI/ADR-RES ovarian, 68.6%; with T-47D breast, 70%; in the experiment with BT-549 breast, 78.5%; in the experiment on MDA-MB-435 melanoma, 33.3%. The growth is 24.2% in the experiment on SW-620 colon; 96% in the experiment on MCF7 breast; 17.6% in the experiment on HCT-116 colon; -10.2% (active) with HCC-2998 colon; 28.6% in the experiment with KM12 colon.

As to `CO[C@H]1C[C@@H]2CC[C@@H](C)[C@@](O)(O2)C(=O)C(=O)N2CCCC[C@H]2C(=O)O[C@H]([C@H](C)C[C@@H]2CC[C@@H](O)[C@H](OC)C2)CC(=O)[C@H](C)/C=C(\C)[C@@H](O)[C@@H](OC)C(=O)[C@H](C)C[C@H](C)\C=C/C=C/C=C/1C`, the growth was 11.5% with SR leukemia; 23.8% with RPMI-8226 leukemia; 38.7% with OVCAR-8 ovarian; 56.6% in the experiment on OVCAR-5 ovarian; 22.9% in the experiment with OVCAR-4 ovarian; 34.3% in the experiment on SK-OV-3 ovarian. For the same compound, the growth is 13.8% in the experiment with IGROV1 ovarian; 47.6% with OVCAR-3 ovarian; 49% in the experiment on NCI/ADR-RES ovarian; -5.21% (active) with T-47D breast; 20.3% in the experiment with BT-549 breast; 36.9% in the experiment with MDA-MB-435 melanoma. The growth is 51.3% with SW-620 colon; 7.85% (active) in the experiment with MCF7 breast; 39.5% in the experiment on HCT-116 colon; 58.6% with HCC-2998 colon; 42.8% with KM12 colon.

For `Cc1ccc(F)c(NC(=O)Nc2ccc(-c3cccc4[nH]nc(N)c34)cc2)c1`, the growth was 4.39% (active) with SR leukemia; 9.63% (active) in the experiment on RPMI-8226 leukemia; 9.41% (active) in the experiment with OVCAR-8 ovarian; 21.4% in the experiment with OVCAR-5 ovarian; 21.1% in the experiment on OVCAR-4 ovarian; 52.1% with SK-OV-3 ovarian. Also, the growth is 10.1% in the experiment with IGROV1 ovarian; 33.2% in the experiment on OVCAR-3 ovarian; 26% in the experiment on NCI/ADR-RES ovarian; 1.25% (active) in the experiment on T-47D breast; 29.2% in the experiment with BT-549 breast; 16.8% in the experiment with MDA-MB-435 melanoma. In addition, the growth in the experiment with SW-620 colon was 14.9%; in the experiment on MCF7 breast, 2.81% (active); in the experiment with HCT-116 colon, 6.9% (active); in the experiment with HCC-2998 colon, -6.88% (active); with KM12 colon, 2.63% (active).

Turning to `O=c1[nH]ccc2c(S(=O)(=O)N3CCCNCC3)cccc12`, the growth is 83.3% with SR leukemia; 106% with RPMI-8226 leukemia; 90.4% in the experiment with OVCAR-8 ovarian; 62.9% in the experiment with OVCAR-5 ovarian; 89.5% with OVCAR-4 ovarian; -0.289% (active) with SK-OV-3 ovarian. Besides, the growth is 31.2% with IGROV1 ovarian; 60.7% in the experiment with OVCAR-3 ovarian; 75.4% in the experiment with NCI/ADR-RES ovarian; 37.7% with T-47D breast; 61.3% with BT-549 breast; 88% in the experiment on MDA-MB-435 melanoma. The growth was 91.1% in the experiment on SW-620 colon; 85.9% in the experiment on MCF7 breast; 81.5% in the experiment on HCT-116 colon; 92.2% with HCC-2998 colon; 93.3% with KM12 colon.

Turning to `COc1ccc(Cl)c(Nc2nc3ccccc3nc2NS(=O)(=O)c2cccc(NC(=O)C(C)(C)N)c2)c1`, the growth in the experiment with SR leukemia is 54.9%; in the experiment on RPMI-8226 leukemia, 51.5%; with OVCAR-8 ovarian it was 53.3%; in the experiment on OVCAR-5 ovarian, 45.7%; with OVCAR-4 ovarian, 68%; in the experiment on SK-OV-3 ovarian it was 4.52% (active). Further, the growth in the experiment on IGROV1 ovarian is -16.9% (active); in the experiment on OVCAR-3 ovarian it was 36.9%; in the experiment on NCI/ADR-RES ovarian, 52.6%; with T-47D breast it was -19.8% (active); with BT-549 breast it was 28%; with MDA-MB-435 melanoma, 53.5%. Further, the growth with SW-620 colon was 65.7%; with MCF7 breast it was 20.3%; with HCT-116 colon it was 47%; in the experiment with HCC-2998 colon it was 54.8%; in the experiment on KM12 colon, 53.1%.

Turning to `Cc1cn(-c2cc(NC(=O)c3ccc(C)c(Nc4nccc(-c5cccnc5)n4)c3)cc(C(F)(F)F)c2)cn1`, the growth with SR leukemia was 8.24% (active); with RPMI-8226 leukemia, 37.9%; in the experiment on OVCAR-8 ovarian, 42.6%; in the experiment with OVCAR-5 ovarian, 57%; in the experiment with OVCAR-4 ovarian it was 51.8%; in the experiment with SK-OV-3 ovarian, 119%. Further, the growth in the experiment on IGROV1 ovarian is -44.4% (active); in the experiment on OVCAR-3 ovarian, 92.6%; with NCI/ADR-RES ovarian, 31.6%; in the experiment with T-47D breast it was 45.6%; with BT-549 breast, 24.2%; in the experiment on MDA-MB-435 melanoma it was -11.9% (active). Further, the growth with SW-620 colon was 60%; in the experiment on MCF7 breast, 12.8%; in the experiment with HCT-116 colon, 42.6%; with HCC-2998 colon it was 63.8%; with KM12 colon, 30%.

Regarding `N#CCNC(=O)c1ccc(-c2ccnc(Nc3ccc(N4CCOCC4)cc3)n2)cc1`, the growth in the experiment on SR leukemia is 6.43% (active); in the experiment with RPMI-8226 leukemia, 27.3%; with OVCAR-8 ovarian, 24.1%; with OVCAR-5 ovarian, 29%; with OVCAR-4 ovarian, 65.8%; with SK-OV-3 ovarian it was 28.7%. Besides, the growth in the experiment on IGROV1 ovarian was 10.7%; in the experiment with OVCAR-3 ovarian it was 31.9%; with NCI/ADR-RES ovarian it was 62.7%; in the experiment on T-47D breast, 63.5%; in the experiment on BT-549 breast, 10.8%; with MDA-MB-435 melanoma it was 42.5%. Also, the growth in the experiment with SW-620 colon was 24%; with MCF7 breast, 15.6%; in the experiment with HCT-116 colon, -4.58% (active); in the experiment on HCC-2998 colon, 30.8%; with KM12 colon, 16.9%.

As for `CCN1CCN(Cc2ccc(-c3cc4c(N[C@H](C)c5ccccc5)ncnc4[nH]3)cc2)CC1`, the growth in the experiment with SR leukemia was 21.2%; in the experiment with RPMI-8226 leukemia, 55.9%; in the experiment on OVCAR-8 ovarian, 35.6%; in the experiment on OVCAR-5 ovarian, 8.61% (active); in the experiment on OVCAR-4 ovarian it was 76.2%; in the experiment with SK-OV-3 ovarian, -7.56% (active). Also, the growth with IGROV1 ovarian was -1.26% (active); in the experiment with OVCAR-3 ovarian, 56.8%; in the experiment with NCI/ADR-RES ovarian it was 46.7%; in the experiment on T-47D breast it was 29%; with BT-549 breast, 79.2%; with MDA-MB-435 melanoma, 37%. In addition, the growth in the experiment with SW-620 colon was 13.1%; with MCF7 breast, 48.6%; with HCT-116 colon, 19.7%; in the experiment on HCC-2998 colon, 14.3%; with KM12 colon it was 31.2%.

As for `CN1CC[C@@H](c2c(O)cc(O)c3c(=O)cc(-c4ccccc4Cl)oc23)[C@@H]1CO`, the growth in the experiment with SR leukemia is 1.89% (active); with RPMI-8226 leukemia, 3.13% (active); with OVCAR-8 ovarian it was 6.68% (active); in the experiment on OVCAR-5 ovarian, 7.25% (active); in the experiment on OVCAR-4 ovarian, -2.68% (active); in the experiment on SK-OV-3 ovarian it was 5.82% (active). Also, the growth in the experiment with IGROV1 ovarian is 6.42% (active); in the experiment with OVCAR-3 ovarian, 14%; in the experiment on NCI/ADR-RES ovarian, -3.1% (active); with T-47D breast it was -8.71% (active); in the experiment with BT-549 breast, -4.92% (active); with MDA-MB-435 melanoma, -67.9% (active). In addition, the growth in the experiment on SW-620 colon was 4.02% (active); in the experiment on MCF7 breast it was 4.7% (active); with HCT-116 colon, 3.53% (active); in the experiment with HCC-2998 colon, -25.8% (active); in the experiment with KM12 colon, 3.84% (active).
